# From PubChem BioAssay (EPA / NIEHS)
# Where “and” joins values, the source holds several entries; their conditions need not be identical. Identical values can stand only once. Records with an inconclusive call do not appear. Some compounds were tested as several samples or in several runs, with calls that do not always agree. Calls of active or inactive are those of the source. How the source made its calls, unless noted: active means hit-call score of the fitted dose curve at least 0.9, where 1 is the maximum; inactive means score below 0.9.
# Assays:
# [1] = CCTE_Shafer_MEA_acute_burst_number: CCTE's Neural Acute Assay for Single-Electrode Bursts, Shafer Lab (AID 2284013)
# How it was run: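 Burst totals were derived with adaptive spike detection (8x rms threshold) on filtered signals from rat cortical cultures; change relative to pre-treatment baseline after 40-min compound exposure (0.03-40 uM) was fitted in the negative direction against DMSO.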
# [2] = CCTE_Shafer_MEA_acute_burst_duration_mean: CCTE's Neural Acute Assay for Mean Burst Duration, Shafer Lab (AID 2284014);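 further: hits are decreases in mean burst duration relative to DMSO controls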
# How it was run: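 Acute exposure of mature rat cortical networks (DIV 13 or 15) grown on microelectrode arrays to 0.03-40 uM compound. Mean burst duration compared with the 40-min pre-dose baseline over a 40-min post-dose recording at 37 C.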
# [3] = CCTE_Shafer_MEA_acute_per_burst_spike_number_mean: CCTE's Neural Acute Assay for Average Number of Spikes Per Burst, Shafer Lab (AID 2284015);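 further: hits are decreases in mean spikes per burst versus baseline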
# How it was run: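 We recorded spontaneous network firing of rat cortical neurons for 40 min before and 40 min during exposure to compound at 0.03-40 uM, at 37 C. Spikes were detected adaptively at 8x rms noise, and the change in average spikes per burst was fitted against DMSO.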
# [4] = CCTE_Shafer_MEA_acute_interburst_interval_mean: CCTE's Neural Acute Assay for Mean Interburst Interval, Shafer Lab (AID 2284016);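 further: percent change of mean interburst interval versus each well's own pre-dose baseline; curves fitted for decrease in interburst interval relative to DMSO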
# How it was run: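 MEA recording of spontaneous network bursting in primary rat cortical cultures; mean interburst interval was compared before and after a 40-min compound exposure (0.03-40 uM) and expressed as percent change, relative to DMSO.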
# [5] = CCTE_Shafer_MEA_acute_burst_percentage_mean: CCTE's Neural Acute Assay for Percentage of Spikes in a Burst, Shafer Lab (AID 2284017);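 on AC50: curve fitted for loss of signal so potency reflects decreased burst percentage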
# How it was run: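 Compounds were tested at 0.03-40 uM on primary rat cortical neuron networks grown over microelectrodes, with at least three wells per compound. Spontaneous firing was recorded for 40 min before and 40 min after dosing, and the change in burst percentage was computed per well.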
# [6] = CCTE_Shafer_MEA_acute_burst_percentage_std: CCTE's Neural Acute Assay for Standard Deviation of Burst Percentage, Shafer Lab (AID 2284018);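 further: fitted in the negative direction so actives lower burst percentage SD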
# How it was run: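 Primary rat cortical neurons on 16-electrode MEA wells were recorded 40 min at baseline (DIV 13 or 15), then 40 min after compound (0.03-40 uM), at 37 C. Well value is SD across electrodes of spikes-in-bursts/total spikes; endpoint is percent change, DMSO-referenced.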
# [7] = CCTE_Shafer_MEA_acute_per_network_burst_spike_number_mean: CCTE's Neural Acute Assay for Average Number of Spikes in a Network Burst, Shafer Lab (AID 2284019);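 on AC50: curve fitted for loss of signal so actives reduce spikes per network burst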
# How it was run: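 Acute exposure of rat primary cortical networks (DIV 13/15) on MEAs; adaptive spike detection at 8x rms noise, 37 C. Percent change in spikes per network burst after 40 min with compound (0.03-40 uM), negative direction vs DMSO.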
# [8] = CCTE_Shafer_MEA_acute_per_network_burst_spike_number_std: CCTE's Neural Acute Assay for Standard Deviation of Number of Spikes in a Network Burst, Shafer Lab (AID 2284020);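 further: fitted for decrease in spike-number SD versus DMSO so actives lower it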
# How it was run: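 Acute MEA exposure, rat cortical neurons, 0.03-40 uM. Per-well % change versus own baseline; DMSO as negative control.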
# [9] = CCTE_Shafer_MEA_acute_network_burst_percentage: CCTE's Neural Acute Assay for Percentage of Network Bursts, Shafer Lab (AID 2284022);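 further: curves fitted for loss so actives lower network burst percentage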
# How it was run: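 Cortical neurons from rat were grown over microelectrode arrays and used on day 13 or 15 in vitro. Wells with at least 10 active electrodes received test chemical at 0.03-40 uM. Activity during 40 min of exposure was compared with the preceding 40-min baseline.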
# [10] = target: Estrogen receptor (Homo sapiens) (UniProt P03372); assay: CCTE_Deisenroth_AIME_96WELL_LUC_Active: CCTE's 96-well Estrogen Receptor Transactivation Assay with AIME metabolic competence (ERTA luciferase; metabolism positive), Deisenroth Lab (AID 2284023; active means hit-call score of the fitted dose curve at least 0.9, where 1 is the maximum)
# How it was run: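 Metabolism-positive mode: induced rat hepatic S9 in alginate microspheres conditions test solutions (0.002 - 200 uM, 10 points) for 2 hours. VM7Luc4E2 ER luciferase reporter cells then exposed 24 h; positive-direction fit against 17beta-estradiol, n=4 typical.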
# Chain of Estrogen receptor (Homo sapiens) (P03372 whole entry, looked up): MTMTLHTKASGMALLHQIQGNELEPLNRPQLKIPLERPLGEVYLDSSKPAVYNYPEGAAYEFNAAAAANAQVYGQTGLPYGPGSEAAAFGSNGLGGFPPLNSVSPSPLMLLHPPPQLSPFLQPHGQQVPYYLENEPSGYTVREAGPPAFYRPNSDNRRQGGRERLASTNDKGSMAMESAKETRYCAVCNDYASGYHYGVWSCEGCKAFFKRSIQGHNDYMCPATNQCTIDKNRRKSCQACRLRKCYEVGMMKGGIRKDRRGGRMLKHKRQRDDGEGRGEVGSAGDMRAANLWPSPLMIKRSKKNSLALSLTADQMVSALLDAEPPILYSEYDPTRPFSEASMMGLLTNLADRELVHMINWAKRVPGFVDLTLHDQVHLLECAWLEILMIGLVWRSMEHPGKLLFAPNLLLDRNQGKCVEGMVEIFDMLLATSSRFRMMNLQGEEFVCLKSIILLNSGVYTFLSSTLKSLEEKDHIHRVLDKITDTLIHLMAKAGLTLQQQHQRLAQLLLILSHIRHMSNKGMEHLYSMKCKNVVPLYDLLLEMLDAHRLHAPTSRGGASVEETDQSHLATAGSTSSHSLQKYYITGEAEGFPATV
compound,measurement,setting,value
CC/C(=C(\c1ccccc1)c1ccc(OCCN(C)C)cc1)c1ccccc1,AC50,[1],2.79 µM (active) and 4.2 µM (active)
same,outcome,[2],inactive
same,AC50,[3],18.3 µM (active)
same,outcome,[3],inactive
same,AC50,[4],3.74 µM (active)
same,outcome,[4],inactive
same,AC50,[5],18.3 µM (active) and 15.8 µM (active)
same,AC50,[6],15.3 µM (active)
same,outcome,[6],inactive
same,outcome,[7],inactive
same,AC50,[8],18.3 µM (active)
same,outcome,[8],inactive
same,AC50,[9],18.3 µM (active) and 13.2 µM (active)
N[C@@H](CCC(=O)O)C(=O)O,outcome,[1],inactive
same,outcome,[2],inactive
same,outcome,[3],inactive
same,outcome,[4],inactive
same,outcome,[5],inactive
same,outcome,[6],inactive
same,outcome,[7],inactive
same,outcome,[8],inactive
same,outcome,[9],inactive
O=C(c1ccc(OCCN2CCCCC2)cc1)c1c(-c2ccc(O)cc2)sc2cc(O)ccc12,AC50,[1],11200 nM (active)
same,outcome,[2],inactive
same,outcome,[3],inactive
same,outcome,[4],inactive
same,AC50,[5],32.5 µM (active)
same,outcome,[6],inactive
same,AC50,[7],4.05 µM (active)
same,AC50,[8],33.9 µM (active)
same,outcome,[9],inactive
c1ccc(Cc2ccccc2)cc1,AC50,[10],74.4 µM (active)
CC(C)(CO)CO,outcome,[1],inactive
same,outcome,[2],inactive
same,outcome,[3],inactive
same,outcome,[4],inactive
same,outcome,[5],inactive
same,outcome,[6],inactive
same,outcome,[7],inactive
same,outcome,[8],inactive
same,outcome,[9],inactive
c1ccc(OCCOc2ccccc2)cc1,outcome,[1],inactive
same,outcome,[2],inactive
same,outcome,[3],inactive
same,outcome,[4],inactive
same,outcome,[5],inactive
same,outcome,[6],inactive
same,outcome,[7],inactive
same,outcome,[8],inactive
same,outcome,[9],inactive
CCCCOCCOCCO,outcome,[1],inactive
same,outcome,[2],inactive
same,outcome,[3],inactive
same,outcome,[4],inactive
same,outcome,[5],inactive
same,outcome,[6],inactive
same,outcome,[7],inactive
same,outcome,[8],inactive
same,outcome,[9],inactive
CCn1cc(C(=O)O)c(=O)c2ccc(C)nc21,AC50,[1],3 nM (active)
same,outcome,[2],inactive
same,outcome,[3],inactive
same,outcome,[4],inactive
same,outcome,[5],inactive
same,outcome,[6],inactive
same,outcome,[7],inactive
same,outcome,[8],inactive
same,outcome,[9],inactive
CCCO[Si](OCCC)(OCCC)OCCC,outcome,[1],inactive
same,outcome,[2],inactive
same,outcome,[3],inactive
same,AC50,[4],15 µM (active)
same,outcome,[5],inactive
same,outcome,[6],inactive
same,outcome,[7],inactive
same,outcome,[8],inactive
same,AC50,[9],2.98 µM (active)
CC(=O)c1ccc(C)cc1,AC50,[1],3 nM (active)
same,outcome,[2],inactive
same,outcome,[3],inactive
same,outcome,[4],inactive
same,outcome,[5],inactive
same,outcome,[6],inactive
same,outcome,[7],inactive
same,outcome,[8],inactive
same,outcome,[9],inactive
CCCCN(CCO)CCO,outcome,[1],inactive
same,outcome,[2],inactive
same,outcome,[3],inactive
same,AC50,[4],24.1 µM (active)
same,outcome,[5],inactive
same,outcome,[6],inactive
same,AC50,[7],15 µM (active)
same,outcome,[8],inactive
same,AC50,[9],15 µM (active)
CC(C)CCCC(C)(C)O,outcome,[1],inactive
same,outcome,[2],inactive
same,outcome,[3],inactive
same,outcome,[4],inactive
same,outcome,[5],inactive
same,outcome,[6],inactive
same,outcome,[7],inactive
same,outcome,[8],inactive
same,outcome,[9],inactive
